Usually inhibition stands for the drop in the measured response relative to a control, in per cent.

These results are taken from ChEMBL document CHEMBL1961873, “Compounds: GSK PKIS; Assays: Nanosyn kinase panel” (2012).

The target in assay [1] is Tyrosine-protein kinase Fyn (Homo sapiens) (UniProt P06241). The following applies: at 1 µM.
Assay [2] deals with Tyrosine-protein kinase HCK (Homo sapiens) (UniProt P08631). The note with it: at 0.1 µM.
For assay [3] the target is unchanged. The following applies: at 1 µM.
Assay [4] addresses Insulin-like growth factor 1 receptor (Homo sapiens) (UniProt P08069). The note with it: at 0.1 µM.
Assay [5] shares this target. The note with it: at 1 µM.
Assay [6] has as its target Insulin receptor (Homo sapiens) (UniProt P06213). The following applies: at 0.1 µM.
Assay [7] has the same target. The note with it: at 1 µM.
Assay [8] deals with Insulin receptor-related protein (Homo sapiens) (UniProt P14616). The following applies: at 0.1 µM.
For assay [9] the target is unchanged. The following applies: at 1 µM.
Assay [10] has as its target T1, Tyrosine-protein kinase ITK/TSK (Homo sapiens) (UniProt Q08881).
T1 sequence (whole entry): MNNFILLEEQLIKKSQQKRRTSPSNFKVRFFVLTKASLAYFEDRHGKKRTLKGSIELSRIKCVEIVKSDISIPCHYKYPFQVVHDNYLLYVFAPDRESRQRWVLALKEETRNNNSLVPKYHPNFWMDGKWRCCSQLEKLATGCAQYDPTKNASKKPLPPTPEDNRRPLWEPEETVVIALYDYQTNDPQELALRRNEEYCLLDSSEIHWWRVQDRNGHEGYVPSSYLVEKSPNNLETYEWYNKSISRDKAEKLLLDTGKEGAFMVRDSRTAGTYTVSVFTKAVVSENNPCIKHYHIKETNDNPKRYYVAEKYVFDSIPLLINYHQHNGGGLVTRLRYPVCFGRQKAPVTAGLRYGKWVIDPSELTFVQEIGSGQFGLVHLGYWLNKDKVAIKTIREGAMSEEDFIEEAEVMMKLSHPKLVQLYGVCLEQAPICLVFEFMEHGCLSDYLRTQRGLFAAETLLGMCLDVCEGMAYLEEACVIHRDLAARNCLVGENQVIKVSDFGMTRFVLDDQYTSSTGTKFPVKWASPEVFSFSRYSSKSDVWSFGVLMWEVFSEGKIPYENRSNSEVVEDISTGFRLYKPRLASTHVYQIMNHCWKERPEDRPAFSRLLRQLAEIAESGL
The following applies: at 0.1 µM.

Assay [11] has as its target T1, Tyrosine-protein kinase ITK/TSK (Homo sapiens). The note with it: at 1 µM.
Assay [12] addresses Tyrosine-protein kinase JAK1 (Homo sapiens) (UniProt P23458). The following applies: at 0.1 µM.
The target is the same in assay [13]. The following applies: at 1 µM.
The target in assay [14] is Tyrosine-protein kinase JAK2 (Homo sapiens) (UniProt O60674). The following applies: at 0.1 µM.
The target is the same in assay [15]. The note with it: at 1 µM.
Assay [16] has as its target T2, Tyrosine-protein kinase JAK3 (Homo sapiens) (UniProt P52333).
T2 sequence (whole entry): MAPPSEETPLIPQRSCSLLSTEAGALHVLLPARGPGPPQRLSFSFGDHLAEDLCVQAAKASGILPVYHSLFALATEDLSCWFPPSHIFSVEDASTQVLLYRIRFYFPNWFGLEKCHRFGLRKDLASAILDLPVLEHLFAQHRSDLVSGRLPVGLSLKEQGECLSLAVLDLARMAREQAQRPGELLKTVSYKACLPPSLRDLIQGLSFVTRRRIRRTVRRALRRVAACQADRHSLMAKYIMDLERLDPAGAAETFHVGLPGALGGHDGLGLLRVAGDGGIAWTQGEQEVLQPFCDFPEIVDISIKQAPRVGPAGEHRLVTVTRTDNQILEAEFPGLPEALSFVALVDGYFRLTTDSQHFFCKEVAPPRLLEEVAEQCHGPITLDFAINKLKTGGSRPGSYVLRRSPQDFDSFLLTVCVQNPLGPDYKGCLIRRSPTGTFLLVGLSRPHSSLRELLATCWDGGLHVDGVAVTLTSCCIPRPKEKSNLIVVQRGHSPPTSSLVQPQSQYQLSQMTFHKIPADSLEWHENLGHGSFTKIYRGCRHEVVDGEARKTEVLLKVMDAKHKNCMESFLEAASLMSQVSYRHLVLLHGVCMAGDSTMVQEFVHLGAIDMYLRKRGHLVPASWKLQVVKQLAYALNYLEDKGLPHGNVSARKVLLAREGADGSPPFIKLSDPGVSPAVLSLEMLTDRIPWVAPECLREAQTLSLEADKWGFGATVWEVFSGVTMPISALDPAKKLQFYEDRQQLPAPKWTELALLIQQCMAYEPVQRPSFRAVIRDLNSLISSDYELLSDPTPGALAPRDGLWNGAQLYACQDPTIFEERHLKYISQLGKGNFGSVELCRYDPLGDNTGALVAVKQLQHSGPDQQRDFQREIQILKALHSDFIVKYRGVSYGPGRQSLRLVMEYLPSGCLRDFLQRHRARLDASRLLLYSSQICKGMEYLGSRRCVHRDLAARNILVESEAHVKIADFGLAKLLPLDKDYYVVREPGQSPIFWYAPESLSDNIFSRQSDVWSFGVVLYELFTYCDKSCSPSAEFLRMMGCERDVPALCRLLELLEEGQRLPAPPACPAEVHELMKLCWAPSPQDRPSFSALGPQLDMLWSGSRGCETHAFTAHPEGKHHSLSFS
The following applies: at 0.1 µM.

Assay [17] deals with T2, Tyrosine-protein kinase JAK3 (Homo sapiens). The following applies: at 1 µM.
In assay [18] the target is Vascular endothelial growth factor receptor 2 (Homo sapiens) (UniProt P35968). The following applies: at 0.1 µM.
Assay [19] has the same target. The note with it: at 1 µM.
In assay [20] the target is Mast/stem cell growth factor receptor Kit (Homo sapiens) (UniProt P10721). The note with it: at 0.1 µM.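 Note: values are mean inhibition of KIT, from the GSK PKIS dataset.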
Chain of Mast/stem cell growth factor receptor Kit (Homo sapiens) (P10721 whole entry): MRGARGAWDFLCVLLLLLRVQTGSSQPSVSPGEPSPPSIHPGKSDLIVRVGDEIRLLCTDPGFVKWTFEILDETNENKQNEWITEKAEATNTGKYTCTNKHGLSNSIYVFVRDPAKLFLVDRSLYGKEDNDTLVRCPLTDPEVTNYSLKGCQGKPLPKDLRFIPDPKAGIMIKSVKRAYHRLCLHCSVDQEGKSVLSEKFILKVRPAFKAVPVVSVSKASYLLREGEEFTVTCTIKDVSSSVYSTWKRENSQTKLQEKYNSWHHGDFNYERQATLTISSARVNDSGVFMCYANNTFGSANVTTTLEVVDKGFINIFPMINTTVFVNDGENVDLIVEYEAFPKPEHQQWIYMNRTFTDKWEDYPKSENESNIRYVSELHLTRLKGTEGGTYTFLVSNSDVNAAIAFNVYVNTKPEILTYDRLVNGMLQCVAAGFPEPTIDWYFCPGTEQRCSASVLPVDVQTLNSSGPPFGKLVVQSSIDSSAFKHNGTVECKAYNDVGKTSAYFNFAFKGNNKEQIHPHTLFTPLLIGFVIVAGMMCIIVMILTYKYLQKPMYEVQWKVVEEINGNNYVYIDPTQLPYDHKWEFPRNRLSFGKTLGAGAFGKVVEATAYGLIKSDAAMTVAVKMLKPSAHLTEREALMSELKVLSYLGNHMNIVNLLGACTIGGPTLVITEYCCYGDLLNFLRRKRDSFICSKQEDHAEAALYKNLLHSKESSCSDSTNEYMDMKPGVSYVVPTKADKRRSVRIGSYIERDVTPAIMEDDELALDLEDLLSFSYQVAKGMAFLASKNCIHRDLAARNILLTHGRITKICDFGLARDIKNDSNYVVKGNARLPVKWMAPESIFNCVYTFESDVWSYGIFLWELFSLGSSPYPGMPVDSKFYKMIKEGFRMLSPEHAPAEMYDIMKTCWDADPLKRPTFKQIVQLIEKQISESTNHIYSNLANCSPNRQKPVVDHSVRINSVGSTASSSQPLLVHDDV

Chain of Vascular endothelial growth factor receptor 2 (Homo sapiens) (P35968 whole entry): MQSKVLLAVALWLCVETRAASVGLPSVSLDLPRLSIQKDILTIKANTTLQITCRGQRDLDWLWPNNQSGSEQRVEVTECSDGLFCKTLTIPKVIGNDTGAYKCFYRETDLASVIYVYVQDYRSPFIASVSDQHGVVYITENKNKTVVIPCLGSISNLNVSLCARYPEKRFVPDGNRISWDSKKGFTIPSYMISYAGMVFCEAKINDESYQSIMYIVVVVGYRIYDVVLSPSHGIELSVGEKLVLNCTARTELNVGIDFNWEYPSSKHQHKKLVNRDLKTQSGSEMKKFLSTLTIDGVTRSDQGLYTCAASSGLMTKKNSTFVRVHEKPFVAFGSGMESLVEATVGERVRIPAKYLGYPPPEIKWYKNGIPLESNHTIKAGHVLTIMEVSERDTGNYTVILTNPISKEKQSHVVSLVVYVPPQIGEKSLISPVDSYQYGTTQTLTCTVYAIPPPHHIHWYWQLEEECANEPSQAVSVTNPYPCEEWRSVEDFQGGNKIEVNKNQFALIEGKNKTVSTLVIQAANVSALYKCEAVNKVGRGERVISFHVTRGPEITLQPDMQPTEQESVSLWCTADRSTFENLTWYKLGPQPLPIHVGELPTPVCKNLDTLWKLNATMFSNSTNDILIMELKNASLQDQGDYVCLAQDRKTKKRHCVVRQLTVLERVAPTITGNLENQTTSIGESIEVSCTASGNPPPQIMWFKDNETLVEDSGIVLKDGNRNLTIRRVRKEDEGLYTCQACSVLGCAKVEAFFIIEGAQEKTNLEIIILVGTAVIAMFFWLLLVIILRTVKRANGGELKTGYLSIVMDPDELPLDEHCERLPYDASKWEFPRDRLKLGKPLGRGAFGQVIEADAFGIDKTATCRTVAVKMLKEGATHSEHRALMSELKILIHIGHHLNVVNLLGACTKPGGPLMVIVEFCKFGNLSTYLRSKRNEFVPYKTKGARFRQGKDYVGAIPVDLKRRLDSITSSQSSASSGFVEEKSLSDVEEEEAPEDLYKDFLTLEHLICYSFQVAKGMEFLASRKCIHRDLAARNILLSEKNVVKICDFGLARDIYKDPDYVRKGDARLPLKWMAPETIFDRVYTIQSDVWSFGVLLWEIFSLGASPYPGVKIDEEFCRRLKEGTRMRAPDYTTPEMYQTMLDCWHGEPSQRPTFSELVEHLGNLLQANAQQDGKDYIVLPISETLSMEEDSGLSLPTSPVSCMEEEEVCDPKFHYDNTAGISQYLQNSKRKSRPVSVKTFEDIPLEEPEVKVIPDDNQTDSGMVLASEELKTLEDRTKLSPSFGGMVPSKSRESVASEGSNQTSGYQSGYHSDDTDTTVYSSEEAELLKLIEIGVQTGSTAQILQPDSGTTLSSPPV
Chain of Insulin receptor-related protein (Homo sapiens) (P14616 27-742 limits assumed): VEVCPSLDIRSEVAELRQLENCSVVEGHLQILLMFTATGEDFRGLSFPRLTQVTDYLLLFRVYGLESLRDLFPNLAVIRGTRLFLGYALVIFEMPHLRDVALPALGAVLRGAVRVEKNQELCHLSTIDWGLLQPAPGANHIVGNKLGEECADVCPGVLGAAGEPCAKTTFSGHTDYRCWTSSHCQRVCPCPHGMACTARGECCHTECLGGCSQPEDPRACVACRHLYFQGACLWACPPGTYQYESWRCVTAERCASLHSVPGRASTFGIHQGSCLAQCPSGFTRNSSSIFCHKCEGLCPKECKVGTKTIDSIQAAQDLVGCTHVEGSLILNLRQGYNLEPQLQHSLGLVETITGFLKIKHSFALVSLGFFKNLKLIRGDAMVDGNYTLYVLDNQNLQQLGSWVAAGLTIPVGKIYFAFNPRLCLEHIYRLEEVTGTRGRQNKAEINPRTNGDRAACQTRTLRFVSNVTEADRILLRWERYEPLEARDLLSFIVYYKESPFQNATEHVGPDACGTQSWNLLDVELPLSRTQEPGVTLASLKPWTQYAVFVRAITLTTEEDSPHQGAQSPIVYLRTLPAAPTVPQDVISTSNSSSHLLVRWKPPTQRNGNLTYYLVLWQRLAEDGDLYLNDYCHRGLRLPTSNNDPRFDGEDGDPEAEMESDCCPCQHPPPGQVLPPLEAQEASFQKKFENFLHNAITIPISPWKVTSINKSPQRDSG
Chain of Insulin receptor-related protein (Homo sapiens) (P14616 747-1297 limits assumed): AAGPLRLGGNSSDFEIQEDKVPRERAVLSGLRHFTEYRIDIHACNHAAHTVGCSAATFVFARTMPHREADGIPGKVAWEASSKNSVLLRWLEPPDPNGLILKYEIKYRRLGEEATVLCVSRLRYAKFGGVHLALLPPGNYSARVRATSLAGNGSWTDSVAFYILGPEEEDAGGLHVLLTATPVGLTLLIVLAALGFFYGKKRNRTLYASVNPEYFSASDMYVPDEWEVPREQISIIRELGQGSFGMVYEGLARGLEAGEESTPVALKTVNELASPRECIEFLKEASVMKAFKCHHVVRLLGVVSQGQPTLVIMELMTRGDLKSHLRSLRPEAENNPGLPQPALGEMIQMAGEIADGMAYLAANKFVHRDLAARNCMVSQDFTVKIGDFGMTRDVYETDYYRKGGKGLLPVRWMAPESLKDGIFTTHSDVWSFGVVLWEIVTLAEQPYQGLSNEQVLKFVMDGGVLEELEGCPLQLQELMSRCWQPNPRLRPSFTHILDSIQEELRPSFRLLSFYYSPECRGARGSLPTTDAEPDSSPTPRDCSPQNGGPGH
Chain of Insulin receptor (Homo sapiens) (P06213 28-758 limits assumed): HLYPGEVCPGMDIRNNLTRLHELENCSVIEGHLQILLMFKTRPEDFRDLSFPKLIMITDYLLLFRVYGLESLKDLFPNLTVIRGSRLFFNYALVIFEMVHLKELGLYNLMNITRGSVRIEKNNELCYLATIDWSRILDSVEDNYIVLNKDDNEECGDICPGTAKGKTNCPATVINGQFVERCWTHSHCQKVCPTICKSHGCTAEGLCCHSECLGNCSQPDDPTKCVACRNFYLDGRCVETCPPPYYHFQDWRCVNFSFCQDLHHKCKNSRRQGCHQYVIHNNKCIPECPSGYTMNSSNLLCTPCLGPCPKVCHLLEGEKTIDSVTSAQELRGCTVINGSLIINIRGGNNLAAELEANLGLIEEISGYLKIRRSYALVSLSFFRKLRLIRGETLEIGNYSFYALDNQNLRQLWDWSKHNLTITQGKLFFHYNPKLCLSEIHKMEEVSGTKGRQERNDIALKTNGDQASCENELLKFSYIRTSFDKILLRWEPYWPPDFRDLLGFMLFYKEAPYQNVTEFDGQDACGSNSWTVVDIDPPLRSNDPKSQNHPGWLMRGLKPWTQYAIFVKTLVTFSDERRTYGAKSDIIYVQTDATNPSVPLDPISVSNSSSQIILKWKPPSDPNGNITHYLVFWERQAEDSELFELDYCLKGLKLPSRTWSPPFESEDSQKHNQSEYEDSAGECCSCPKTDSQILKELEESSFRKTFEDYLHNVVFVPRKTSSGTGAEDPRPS
Chain of Insulin receptor (Homo sapiens) (P06213 763-1382 limits assumed): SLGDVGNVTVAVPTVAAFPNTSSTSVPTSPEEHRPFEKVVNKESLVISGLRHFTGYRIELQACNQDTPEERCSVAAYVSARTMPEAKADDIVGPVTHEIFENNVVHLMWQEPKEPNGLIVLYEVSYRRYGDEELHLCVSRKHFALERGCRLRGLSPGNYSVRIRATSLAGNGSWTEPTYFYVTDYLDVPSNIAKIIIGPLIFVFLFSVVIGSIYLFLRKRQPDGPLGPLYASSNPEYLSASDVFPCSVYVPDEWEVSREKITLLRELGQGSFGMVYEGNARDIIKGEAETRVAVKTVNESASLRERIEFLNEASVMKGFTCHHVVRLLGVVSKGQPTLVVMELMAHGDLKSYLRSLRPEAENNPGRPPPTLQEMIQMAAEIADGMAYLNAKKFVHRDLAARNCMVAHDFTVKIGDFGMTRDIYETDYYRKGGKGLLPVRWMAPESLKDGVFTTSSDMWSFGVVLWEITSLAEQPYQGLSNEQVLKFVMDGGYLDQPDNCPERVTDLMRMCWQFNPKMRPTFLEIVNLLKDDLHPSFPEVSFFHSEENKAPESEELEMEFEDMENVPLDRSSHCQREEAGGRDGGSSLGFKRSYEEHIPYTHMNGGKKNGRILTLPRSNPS

As for `Nc1nc(-c2ccccn2)c(-c2ccc3ncccc3n2)s1`, the inhibition in assay [1] was -0.24%; in [2], 2.25%; in assay [3], 6.89%; in [4], 3.05%; in assay [5], 3.2%; in assay [6], 2.46%. Further, the inhibition in [7] stood at 1.2%; in assay [8], 2.58%; in assay [9], 2.92%; in assay [10], 1.05%; in assay [11], 2.48%; in assay [12] it was 0.52%. Moreover, the inhibition in [13] was 4.22%; in [14] it was -0.07%; in assay [15], 2%; in [16] it was -1.07%; in [17], -0.57%; in assay [18] it was 3.52%. In addition, the inhibition in [19] amounted to 8.02%; in [20], 3.79%.

In the case of `CS(=O)(=O)CCN(CC#N)Cc1ccc(-c2ccc3ncnc(Nc4ccc(OCc5cccc(F)c5)c(Cl)c4)c3c2)o1`, the inhibition in [1] is -3.53%; in assay [2] it was 2.47%; in assay [3], 3.04%; in [5] it was -4.22%; in assay [6], 4.4%; in [7], 2.93%. Further, the inhibition was -0.19% in [8]; 0.84% in assay [9]; -2.61% in assay [10]; -3.44% in [11]; 0.62% in assay [12]; 1.2% in assay [13]. Also, the inhibition in assay [14] is 1.36%; in assay [15], 1.26%; in assay [16], -5.68%; in assay [17], -5.16%; in assay [18], 4.09%; in assay [19], 7.7%. The inhibition in [20] was -0.23%.

With `CCc1cccc(NC(=O)Nc2ccc(Oc3ccc4nc(NC(=O)OC)[nH]c4c3)cc2)c1`, the inhibition is 4.72% in assay [1]; 4.76% in assay [2]; 7.28% in assay [3]; 5.04% in [4]; 2.45% in assay [5]; -2.61% in [6]. The inhibition was determined as 0.47% in assay [7]; 2.05% in assay [8]; 3.39% in [9]; 0.3% in [10]; 1.87% in assay [11]; 1.39% in assay [12]. Further, the inhibition was 1.27% in [13]; 1.07% in [14]; 4.62% in [15]; -1.05% in [16]; 1.13% in assay [17]; 87.5% in assay [20].

For the molecule `Nc1nc(-c2ccc3c(c2)C(=Cc2cc(Br)c(O)c(Br)c2)C(=O)N3)cs1`, the inhibition is 8.82% in assay [1]; -1.41% in assay [2]; 7.14% in [3]; -1.89% in assay [4]; 0.82% in [5]; 1.87% in [7]. Besides, the inhibition in assay [8] was -3.05%; in assay [9] it was -2.21%; in assay [10], 0.01%; in assay [11], 1.31%; in assay [12], 0.76%; in assay [13] it was -0.48%. In addition, the inhibition in assay [14] is -0.72%; in assay [15], -1.87%; in assay [16], 1.19%; in assay [17] it was 2.02%; in assay [18] it was 1.8%; in [19] it was 11.3%. For the same molecule, in assay [20], the inhibition was -0.22%.

With `Cc1cc(O)cc(C)c1/C=C/c1cncc(-c2nn[nH]n2)c1`, the inhibition in [1] was 52.3%; in assay [2] it was 20.6%; in assay [3], 74.9%; in [4], -3.59%; in assay [5] it was -2.05%; in [6], 7.59%. For the same molecule, the inhibition in assay [7] was 8.18%; in [8], 2.98%; in [9] it was 2.21%; in assay [10], -2.15%; in [11], -1.93%; in assay [12] it was 1.7%. In addition, the inhibition was 4.82% in assay [13]; 1.66% in assay [14]; 2.27% in assay [15]; -4.63% in assay [16]; -3.88% in assay [17]; 4.58% in assay [18]. Also, the inhibition is 10.2% in assay [19] and 11.9% in [20].

As to `Fc1cccc(COc2ccc(Nc3ncnc4sc(-c5cccs5)cc34)cc2Cl)c1`, the inhibition in [1] was determined as 5.19%; in [2] it was 1.68%; in [3] it was 3.8%; in [4], 0.38%; in assay [5], 0.6%; in assay [6] it was 4.85%. Also, the inhibition was 3.43% in assay [7]; -1.46% in [8]; -0.83% in assay [9]; 0.84% in [10]; 1.32% in [11]; -0.79% in assay [12]. In addition, the inhibition was -0.37% in assay [13]; -0.63% in assay [14]; 0.58% in [15]; 1.46% in assay [16]; 1.31% in [17]; 4.41% in [18]. The inhibition in assay [19] amounted to 7.67%; in [20] it was 9.52%.

Regarding `N#Cc1c(NC(=O)c2cccc3ccccc23)sc2c1CCCC2`, the inhibition turned out to be 4.04% in assay [1]; 4.79% in assay [2]; 6.4% in assay [3]; 1.59% in assay [4]; 2.51% in assay [5]; 5.97% in [6]. Also, the inhibition came out at 6.62% in assay [7]; 0.81% in assay [8]; 1.11% in [9]; 1.77% in assay [10]; 1.28% in assay [11]; 3.98% in [12]. In addition, the inhibition is 3.68% in assay [13]; 1.62% in assay [14]; 1.85% in assay [15]; -0.84% in assay [16]; 1.51% in assay [17]; 6.33% in [18]. In addition, the inhibition in assay [19] came to 9.83%; in [20], 2.71%.
